Screens (PubChem BioAssay)
ssDAF-12 act: S. stercoralis DAF-12 nuclear receptor activators, primary screen, cell-based, luminescence, HEK293, GRIP1 co-expression, lit1-tk-luc; HEK293 ssDAF-12/GRIP1 lit1-tk-luc reporter; % of 3 µM dafachronic acid response; activation, % at 6.8 µM; actives 1% (n = 370,000); AID 652126, 2013;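 active = activation above the mean over all tested compounds plus 3 SD, cut at about 0.9% in these data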;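 note: 0% = DMSO-only wells and 100% = 3 µM delta7-dafachronic acid wells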
DAX1 inh-1: DAX1 (NR0B1) inhibitors, primary screen, cell-based, HEK293, Gal4-DAX1, luciferase luminescence. Nuclear receptor subfamily 0 group B member 1 (Homo sapiens), P51843. HEK293 Gal4-DAX1 luciferase reporter. inhibition, % at 6.75 µM. actives 0.99% (n = 340,000);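 active = inhibition above the mean over all tested compounds plus 3 SD, cut at about 4.2% in these data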;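 note: 0% = DAX1-transfected cells with DMSO and 100% = empty-vector control cells with DMSO; inhibition shows as a rise in luminescence from relieved DAX1 repression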
hcDAF12 agonist: H. contortus DAF-12 nuclear receptor activators, primary screen, cell-based, luminescence, HEK293, lit1-tk-luc reporter | HEK293 hcDAF-12 lit1-tk-luc reporter; 0% DMSO, 100% Δ7-dafachronic acid | activation, % at 6.8 µM | actives 1.4% (n = 370,000);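 active = activation above the mean of all tested compounds plus 3 SD, cut at about 5.5% in these data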;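 note: 100% = response to 3 µM Δ7-dafachronic acid high control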
DAX1 inh-2: DAX1 (NR0B1) inhibitors on StAR promoter, primary screen, cell-based, luminescence, SF-1 (NR5A1), full-length DAX-1 | HEK293T StAR-luciferase reporter, SF-1/DAX-1 repression relief | inhibition, % at 6.8 µM | actives 1.1% (n = 370,000);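 active = inhibition above the mean over all tested compounds plus 3 SD, cut at about 3.6% in these data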;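 note: 0% = DAX-1 cells with DMSO and 100% = cells lacking DAX-1 with DMSO; higher inhibition means more luminescence from relief of DAX-1 repression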
hgDAF-12 ag: H. glycines DAF-12 receptor agonists, primary screen, cell-based, luminescence, HEK293, GAL4 fusion, UAS-luciferase; HEK293 GAL4-hgDAF12 UAS-luciferase reporter, agonist luminescence; normalized to butyrate control; activation, % at 6.8 µM; actives 1.8% (n = 370,000); AID 687014, 2013;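 active = activation above a cutoff set at the mean of all screened compounds plus 3 SD, cut at about 10% in these data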;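 note: 0% = DMSO wells and 100% = sodium butyrate wells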
hgDAF12 conf: H. glycines DAF-12 receptor agonists, confirmation, cell-based, luminescence, HEK293, GAL4-LBD fusion; HEK293 GAL4-hgDAF12 luciferase reporter, agonist mode; percent of butyrate response; activation, % at 6.8 µM; shares compounds with hgDAF-12 ag; actives 80% (n = 3,300);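 active = mean activation over triplicate wells above the hit cutoff derived from the earlier primary screen, cut at about 11% in these data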;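 note: 0% = DMSO low control and 100% = 2 mM sodium butyrate high control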
LXRb DAF12 ctr: LXR agonists, Gal4 luciferase reporter, confirmation, counter-screen for hgDAF-12 agonist project, cell-based, luminescence, HEK293, H. glycines campaign | shares compounds with hgDAF-12 ag | 24 h | activation, % at 6.8 µM | 3,300 tested, under 10 active | AID 743051, 2013;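 active = mean activation of the triplicate above a set limit carried over from the primary screen, none filed active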
Target sequence (P55055 whole entry, looked up, the tested form may be a part): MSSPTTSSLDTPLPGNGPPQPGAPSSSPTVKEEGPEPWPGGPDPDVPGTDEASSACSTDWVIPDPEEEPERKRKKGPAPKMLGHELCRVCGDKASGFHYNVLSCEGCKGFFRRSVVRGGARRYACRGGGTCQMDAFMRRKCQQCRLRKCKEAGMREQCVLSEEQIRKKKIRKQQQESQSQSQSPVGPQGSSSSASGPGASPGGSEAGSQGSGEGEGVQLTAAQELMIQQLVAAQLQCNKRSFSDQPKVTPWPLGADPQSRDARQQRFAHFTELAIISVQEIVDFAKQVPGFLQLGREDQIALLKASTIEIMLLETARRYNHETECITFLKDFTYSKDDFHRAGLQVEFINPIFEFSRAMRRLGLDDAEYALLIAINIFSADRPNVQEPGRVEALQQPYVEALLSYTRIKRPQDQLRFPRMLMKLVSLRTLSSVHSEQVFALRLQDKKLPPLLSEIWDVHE
* marks the source's active call; other numbers are inactive results; x = not tested or not shown. Sampled rows, rich in hits. Any-hit rate of the full collection: about 4.1%.

SMILES | ssDAF-12 act | DAX1 inh-1 | hcDAF12 agonist | DAX1 inh-2 | hgDAF-12 ag | hgDAF12 conf | LXRb DAF12 ctr
CC(=O)Nc1c(-c2ccc(C)cc2)nc2ncccn12 | -1.2 | x | -0.6 | 0.7 | -0.4 | x | x
[O-]/[N+](=C\C=C\c1ccccc1)c1ccccc1 | 0.3 | 3.2 | 3.8 | 1.4 | 14.4* | 13.7* | 0.5
COc1ccccc1OCCOC(=O)Nc1ccccc1 | -0.9 | 0.2 | 3.0 | -0.6 | 0.3 | x | x
CCCCCCCCN1C(=O)[C@@H](CC(=O)N2CCSCC2)C[C@@]2(C(=O)OC)C1=C[C@H](C(C)C)O[C@@H]2C1CC1 | -0.9 | x | -0.2 | 0.4 | -1.3 | x | x
CN1CCN(c2ccc(NC(=O)c3ccc(-c4ccccc4F)o3)cc2)CC1 | 1.4* | 2.0 | 5.4 | 4.4* | 24.0* | 17.3* | 0.8
Cn1ccs/c1=N\C(=O)Nc1cccc(Cl)c1 | 0.4 | 1.0 | 2.3 | 3.0 | 16.2* | 11.2* | 0.5
Cc1c(NS(=O)(=O)c2cc3c(cc2Br)CCN3C(=O)C2CC2)c(=O)n(-c2ccccc2)n1C | -0.8 | x | -2.5 | -0.4 | 0.7 | x | x
O=C(N/N=C/c1ccccc1Cl)c1cccc(F)c1 | 0.3 | 1.5 | 3.1 | 3.7* | 16.5* | 12.7* | 0.5
COc1cc(SC)ccc1C(=O)Nc1cccc(C)n1 | -0.6 | 1.9 | 2.4 | 4.0* | 15.9* | 12.4* | 0.8
O=C(N/N=C/c1cccc(F)c1)c1ccc(Cl)cc1 | 0.3 | 3.4 | 2.5 | 3.7* | 17.6* | 12.0* | 0.4
Fc1ccc(/C=C/c2nnc(-c3cccs3)o2)cc1 | 0.3 | 1.9 | 3.7 | 3.7* | 15.3* | 12.0* | 0.6
COCc1[nH]nc2c1C(c1ccc(Br)cc1)N(Cc1ccccc1)C2=O (stereo not drawn) | -1.3 | x | -0.4 | -0.2 | -1.4 | x | x
OC(c1ccccc1)(c1ccccc1)C1CCN(CCCOc2ccc(-c3cncnc3)cc2)CC1 | -1.0 | x | -2.1 | 2.6 | 1.7 | x | x
CC(=O)c1ccc(N/C=C\C(=O)c2ccc(C)cc2)cc1 | 2.0* | 1.9 | 2.9 | 2.4 | 18.5* | 19.7* | 0.8
CCCCN1C[C@@H](COCc2ccccc2)Oc2cccc(F)c2S1(=O)=O | -0.9 | x | -2.9 | -1.6 | 4.7 | x | x
Cc1ccc2nc(-c3cccc(Cl)c3)c(Cc3cccc(Cl)c3)n2c1 | -0.3 | x | 2.4 | 3.4 | 10.2 | x | x
O=c1c2ccccc2oc2ccc(NCCCN3CCOCC3)cc12 | -0.7 | 3.0 | 3.2 | 2.7 | 13.4* | 15.7* | 0.7
COC(=O)[C@]1(CNC(C)=O)CC(=O)N(Cc2ccc(Cl)cc2)[C@@H]1c1ccc(OC)cc1 | -0.7 | x | 1.2 | 0.1 | -1.8 | x | x
O=C(Nc1ncc([N+](=O)[O-])s1)c1cccc([N+](=O)[O-])c1 | 0.1 | 4.6* | 5.9* | 1.4 | 13.9* | 9.4 | 0.9
CC(C)c1ccc(OCc2cccc(C(=O)N/N=C/c3cccnc3)c2)cc1 | 0.8 | -5.7 | 3.6 | 3.9* | 21.1* | 18.3* | 0.9
O=C(c1cc(-c2ccccc2)on1)N1CCCCCC1 | -0.1 | 0.5 | 4.2 | 1.7 | 13.3* | 14.8* | 0.8
COc1ccccc1N1CCN(/N=C/c2cc(OC)c(OC)c(OC)c2)CC1 | -1.7 | 1.8 | -1.4 | -0.1 | -2.0 | x | x
